Assay results taken from PubChem BioAssay (NCATS).
Results filed as inconclusive are left out. The source made the active and inactive calls. Unless noted, the call rests on the fitted dose curve; in most records, active means well fitted curve in the direction sought with a large enough effect; inconclusive means small, poorly fitted or top-dose-only effect, or another doubt; inactive means no such curve, though single readings can be large; an effect the other way counts as inactive or inconclusive.

Experiments:
[1] = P-glycoprotein substrates identified in KB-8-5-11 adenocarcinoma cell line, qHTS therapeutic library screen (AID 1346987); further: series mostly up to about 44 µM; on the % scale 0 is the no-effect control and ±100 the full control effect; nearly all actives have a fitted effect of over 65% in size
Method in brief: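 P-gp-mediated resistance screen: KB-8-5-11 cells treated 72 h with compounds in dose-response. CellTiter-Glo viability.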

[2] = NS1 protein of Zika virus - qHTS assay to identify small molecule inhibitors in human HEK 293 cells (AID 1347053);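 further: series mostly up to about 46 µM; plate controls were infected untreated cells for no effect and uninfected cells for full effect; nearly all actives have a fitted effect of over 55% in size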
Method in brief: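 HEK 293 cells pretreated with compound for 1 h, then infected with ZIKV MR766 (MOI 0.5) for 24 h at 37 C. NS1 detected by TR-FRET with two anti-NS1 antibodies; normalized to uninfected (0%) and infected (100%) wells.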

[3] = qHTS for Inhibitors of the Functional Ribonucleoprotein Complex (vRNP) of Lassa (LASV) Arenavirus: LASV Primary Screen - GLuc reporter signal (AID 1347082; calls by dose curve; tested in HEK293 reporter line; further: series mostly up to about 57 µM; on the % scale 0 is the no-effect control and ±100 the full control effect; nearly all actives have a fitted effect of over 60% in size)
[4] = qHTS for Inhibitors of the Functional Ribonucleoprotein Complex (vRNP) of Lassa (LASV) Arenavirus: Viability assay - alamar blue signal for LASV Primary Screen (AID 1347083; calls by dose curve; tested in HEK293 reporter line; further: series mostly up to about 57 µM; on the % scale 0 is the no-effect control and ±100 the full control effect; nearly all actives have a fitted effect of over 80% in size)
[5] = qHTS for Inhibitors of the Functional Ribonucleoprotein Complex (vRNP) of Lymphocytic Choriomeningitis Arenaviruses (LCMV): Viability assay - alamar blue signal for LCMV Primary Screen (AID 1347085; calls by dose curve; tested in HEK293 reporter line; further: series mostly up to about 57 µM; on the % scale 0 is the no-effect control and ±100 the full control effect; nearly all actives have a fitted effect of over 80% in size)
[6] = molecular target: Nucleoprotein (Lymphocytic choriomeningitis virus (strain Armstrong)) (UniProt P09992); assay: qHTS for Inhibitors of the Functional Ribonucleoprotein Complex (vRNP) of Lymphocytic Choriomeningitis Arenaviruses (LCMV): LCMV Primary Screen - GLuc reporter signal (AID 1347086; calls by dose curve; further: series mostly up to about 57 µM; on the % scale 0 is the no-effect control and ±100 the full control effect; nearly all actives have a fitted effect of over 70% in size)
[7] = qHTS of pediatric cancer cell lines to identify multiple opportunities for drug repurposing: Primary screen for TC32 cells (AID 1347089); further: on the % scale 0 is the no-effect control and ±100 the full control effect; nearly all actives have a fitted effect of over 60% in size
Method in brief: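 Measured quantity: luminescence from CellTiter-Glo, reflecting metabolically active TC32 cells following 48 h of compound. Curves came straight from multi-point titrations, with 8 or 11 points in primary and 11 in confirmatory screening.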

[8] = qHTS of pediatric cancer cell lines to identify multiple opportunities for drug repurposing: Primary screen for DAOY cells (AID 1347090);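 further: series mostly up to about 46 µM; plate controls were DMSO for no effect and bortezomib for full effect; nearly all actives have a fitted effect of over 55% in size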
Method in brief: (§1)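 Cell viability, CellTiter-Glo luminescence; 500-1,000 cells/well, 8- or 11-point titration, 48 h compound exposure at 37 degrees C, 5% CO2. Controls: DMSO neutral, bortezomib 2.3 µM final as positive.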

[9] = qHTS of pediatric cancer cell lines to identify multiple opportunities for drug repurposing: Primary screen for SJ-GBM2 cells (AID 1347091);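 further: plate controls were DMSO neutral control for no effect and bortezomib for full effect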
Method in brief: as §1

[10] = qHTS of pediatric cancer cell lines to identify multiple opportunities for drug repurposing: Primary screen for A673 cells (AID 1347092); further: on the % scale 0 is the no-effect control and ±100 the full control effect; nearly all actives have a fitted effect of over 45% in size
Method in brief: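 Cells are plated, rested 5 h, dosed by pintool, incubated 48 h, then lysed with CellTiter-Glo and read by luminescence. DMSO is the neutral control; bortezomib at 2.3 uM final is the positive control.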

[11] = qHTS of pediatric cancer cell lines to identify multiple opportunities for drug repurposing: Primary screen for SK-N-MC cells (AID 1347093);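 further: series mostly up to about 46 µM; plate controls were DMSO neutral control for no effect and bortezomib for full effect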
Method in brief: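 Metabolically active cells were quantified by ATP-dependent luminescence (CellTiter-Glo, 15 min at room temperature) following 48 h treatment. Cells had been plated at 500-1,000 per well and settled for 5 h beforehand.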

[12] = qHTS of pediatric cancer cell lines to identify multiple opportunities for drug repurposing: Primary screen for BT-37 cells (AID 1347094);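 further: series mostly up to about 57 µM; plate controls were DMSO for no effect and bortezomib for full effect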
Method in brief: (§2)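 Luminescence from CellTiter-Glo served as readout of metabolically active cells after 48 h compound exposure. Titrations: MIPE 11-point, from 0.78 nM; NPC 8-point, from 0.59 nM (final). Concentration-response curves came straight from the primary screen.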

[13] = qHTS of pediatric cancer cell lines to identify multiple opportunities for drug repurposing: Primary screen for NB-EBc1 cells (AID 1347095);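 further: plate controls were DMSO neutral control for no effect and bortezomib for full effect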
Method in brief: as §2

[14] = qHTS of pediatric cancer cell lines to identify multiple opportunities for drug repurposing: Primary screen for U-2 OS cells (AID 1347096);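 further: plate controls were DMSO wells for no effect and bortezomib positive control wells for full effect; nearly all actives have a fitted effect of over 50% in size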
Method in brief: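 Cells (500-1,000/well) rested 5 h, then received compounds for 48 h; metabolically active cells were measured by CellTiter-Glo luminescence. Final concentrations spanned up to 46 µM (MIPE, 11-point) or 0.59 nM-46 µM (NPC, 8-point) in primary screens, 11-point in follow-ups.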

[15] = qHTS of pediatric cancer cell lines to identify multiple opportunities for drug repurposing: Primary screen for Saos-2 cells (AID 1347097); further: on the % scale 0 is the no-effect control and ±100 the full control effect; nearly all actives have a fitted effect of over 40% in size
Method in brief: as §2

Nucleoprotein (Lymphocytic choriomeningitis virus (strain Armstrong)), sequence (P09992 whole entry, looked up): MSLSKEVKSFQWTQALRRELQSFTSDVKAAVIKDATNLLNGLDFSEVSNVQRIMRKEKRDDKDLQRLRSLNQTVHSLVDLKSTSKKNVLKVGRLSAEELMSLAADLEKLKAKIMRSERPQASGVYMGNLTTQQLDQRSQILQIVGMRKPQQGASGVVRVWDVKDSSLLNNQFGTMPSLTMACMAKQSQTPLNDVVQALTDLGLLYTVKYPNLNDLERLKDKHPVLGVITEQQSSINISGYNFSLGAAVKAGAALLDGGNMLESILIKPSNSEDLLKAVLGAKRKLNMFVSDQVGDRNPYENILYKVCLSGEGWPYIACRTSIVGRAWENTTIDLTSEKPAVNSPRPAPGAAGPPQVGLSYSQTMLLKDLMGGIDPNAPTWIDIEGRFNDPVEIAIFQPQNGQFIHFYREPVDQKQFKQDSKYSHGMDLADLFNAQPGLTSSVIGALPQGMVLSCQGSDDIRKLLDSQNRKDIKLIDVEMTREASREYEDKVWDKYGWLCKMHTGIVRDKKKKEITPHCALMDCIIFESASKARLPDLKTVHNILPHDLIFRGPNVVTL

CCN[C@@H](C)Cc1ccccc1
inactive: Potency [1] | outcome [2] | Potency [3] | Potency [4] | Potency [5] | Potency [6] | Potency [7] | Potency [8] | Potency [9] | Potency [10] | Potency [11] | Potency [12] | Potency [13] | Potency [14] | Potency [15]

COP(=S)(OC)Oc1ccc(SC)c(C)c1
inactive: Potency [1] | outcome [2] | Potency [3] | Potency [4] | Potency [5] | Potency [6] | Potency [7] | Potency [8] | Potency [9] | Potency [10] | Potency [11] | Potency [12] | Potency [13] | Potency [14] | Potency [15]

NC1=NC(=O)C(c2ccccc2)O1 (stereo not given)
inactive: Potency [1] | outcome [2] | Potency [3] | Potency [4] | Potency [5] | Potency [6] | Potency [7] | Potency [8] | Potency [9] | Potency [10] | Potency [11] | Potency [12] | Potency [13] | Potency [14] | Potency [15]

O=[N+]([O-])O[C@H]1CO[C@H]2[C@@H]1OC[C@H]2O[N+](=O)[O-]
inactive: Potency [1] | outcome [2] | Potency [3] | Potency [4] | Potency [5] | Potency [6] | Potency [7] | Potency [8] | Potency [9] | Potency [10] | Potency [11] | Potency [12] | Potency [13] | Potency [14] | Potency [15]

CNCC(=O)c1ccc(O)c(O)c1
inactive: Potency [1] | outcome [2] | Potency [3] | Potency [4] | Potency [5] | Potency [6] | Potency [7] | Potency [8] | Potency [9] | Potency [10] | Potency [11] | Potency [12] | Potency [13] | Potency [14] | Potency [15]

Oc1ccc(Cl)cc1
inactive: Potency [1] | outcome [2] | Potency [3] | Potency [4] | Potency [5] | Potency [6] | Potency [7] | Potency [8] | Potency [9] | Potency [10] | Potency [11] | Potency [12] | Potency [13] | Potency [14] | Potency [15]

[N-]=[N+]=CC(=O)OC[C@H](N)C(=O)O
inactive: Potency [1] | outcome [2] | Potency [3] | Potency [4] | Potency [5] | Potency [6] | Potency [7] | Potency [8] | Potency [9] | Potency [10] | Potency [11] | Potency [12] | Potency [13] | Potency [14] | Potency [15]

CC(=O)OCC1=C(C(=O)O)N2C(=O)[C@@H](N)[C@H]2SC1
inactive: Potency [1] | outcome [2] | Potency [3] | Potency [4] | Potency [5] | Potency [6] | Potency [7] | Potency [8] | Potency [9] | Potency [10] | Potency [11] | Potency [12] | Potency [13] | Potency [14] | Potency [15]

NC(=O)CS(=O)C(c1ccccc1)c1ccccc1 (stereo not given)
inactive: Potency [1] | outcome [2] | Potency [3] | Potency [4] | Potency [5] | Potency [6] | Potency [7] | Potency [8] | Potency [9] | Potency [10] | Potency [11] | Potency [12] | Potency [13] | Potency [14] | Potency [15]

C=CCN1C[C@H](C)N([C@H](c2ccc(C(=O)N(CC)CC)cc2)c2cccc(OC)c2)C[C@H]1C
inactive: activity change, negative = cytotoxicity [1] -6.15% [at 9.29 µM] | outcome [2] | Potency [3] | Potency [4] | Potency [5] | Potency [6] | Potency [7] | Potency [8] | Potency [9] | Potency [10] | Potency [11] | Potency [12] | Potency [13] | Potency [14] | Potency [15]

CCC1(c2ccccc2)C(=O)N(COC)C(=O)N(COC)C1=O
inactive: Potency [1] | outcome [2] | Potency [3] | Potency [4] | Potency [5] | Potency [6] | Potency [7] | Potency [8] | Potency [9] | Potency [10] | Potency [11] | Potency [12] | Potency [13] | Potency [14] | Potency [15]

CN1C(=O)NC(=O)C(C)(C2=CCCCC2)C1=O (stereo not given)
inactive: Potency [1] | outcome [2] | Potency [3] | Potency [4] | Potency [5] | Potency [6] | Potency [7] | Potency [8] | Potency [9] | Potency [10] | Potency [11] | Potency [12] | Potency [13] | Potency [14] | Potency [15]

O=C1OC(c2ccc(O)c(S(=O)(=O)O)c2)(c2ccc(O)c(S(=O)(=O)O)c2)c2c(Br)c(Br)c(Br)c(Br)c21
inactive: Potency [1] | outcome [2] | Potency [3] | Potency [4] | Potency [5] | Potency [6] | Potency [7] | Potency [8] | Potency [9] | Potency [10] | Potency [11] | Potency [12] | Potency [13] | Potency [14] | Potency [15]

CC(C)(C)NCC(O)c1cc(Cl)c(N)c(C(F)(F)F)c1 (stereo not given)
inactive: Potency [1] | outcome [2] | Potency [3] | Potency [4] | Potency [5] | Potency [6] | Potency [7] | Potency [8] | Potency [9] | Potency [10] | Potency [11] | Potency [12] | Potency [13] | Potency [14] | Potency [15]

COP(=S)(OC)Oc1cc(Cl)c(Cl)cc1Cl
inactive: Potency [1] | outcome [2] | Potency [3] | Potency [4] | Potency [5] | Potency [6] | Potency [7] | Potency [8] | Potency [9] | Potency [10] | Potency [11] | Potency [12] | Potency [13] | Potency [14] | Potency [15]

Nc1ccccc1
inactive: Potency [1] | outcome [2] | Potency [3] | Potency [4] | Potency [5] | Potency [6] | Potency [7] | Potency [8] | Potency [9] | Potency [10] | Potency [11] | Potency [12] | Potency [13] | Potency [14] | Potency [15]

CCN(CC)CCc1c[nH]c2ccccc12
inactive: Potency [1] | outcome [2] | Potency [3] | Potency [4] | Potency [5] | Potency [6] | Potency [7] | Potency [8] | Potency [9] | Potency [10] | Potency [11] | Potency [12] | Potency [13] | Potency [14] | Potency [15]
